# Source: PubChem BioAssay (several laboratories)
# Shown are actives, neighbours in structure and some others; about 32% of the full set was active somewhere.
# PostGolgi yeast: growth inhibition of a yeast mutant, post-Golgi transport screen | post-Golgi transport phenotypic cell assay | inhibition, % at 10 µM | 98,000 compounds, 0.9% hits | AID 739;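 further: yeast cells grown in 1536-well plates; yeast grown about 18 h at 30C before absorbance read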
# PostGolgi ctrl: inhibits growth of the yeast control strain; efflux-deficient yeast background strain, growth absorbance A615, 16 h; inhibition, % at 10 µM; 98,000 compounds, 5% hits; AID 738
# CYP2C19 inh: inhibitors of human CYP2C19; AID 778; inhibition, % at 5 µM; 96,000 compounds, 21% hits; CYP2C19 Supersomes, luciferin-H EGE luminescence, 30 min;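 active means CYP2C19 inhibition above a set limit at 5 µM in the primary screen, cut at about 50% in these data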;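 further: plate controls were negative control wells for no effect and 2.5 mM tranylcypromine positive control for full effect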
# Target sequence (P33261 whole entry, looked up): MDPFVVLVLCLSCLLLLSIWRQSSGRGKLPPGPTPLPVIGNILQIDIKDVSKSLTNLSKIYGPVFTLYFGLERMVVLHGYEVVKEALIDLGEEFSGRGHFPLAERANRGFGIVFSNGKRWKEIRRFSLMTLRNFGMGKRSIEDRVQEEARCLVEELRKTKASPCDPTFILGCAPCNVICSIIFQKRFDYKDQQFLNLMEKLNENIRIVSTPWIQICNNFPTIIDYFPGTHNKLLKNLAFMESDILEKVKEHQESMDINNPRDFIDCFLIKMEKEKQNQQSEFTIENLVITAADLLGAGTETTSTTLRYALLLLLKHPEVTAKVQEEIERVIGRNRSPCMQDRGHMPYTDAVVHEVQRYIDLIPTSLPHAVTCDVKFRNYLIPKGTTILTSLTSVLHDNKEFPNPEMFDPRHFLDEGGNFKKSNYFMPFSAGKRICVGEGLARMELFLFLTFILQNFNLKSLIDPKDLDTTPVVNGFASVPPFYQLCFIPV
# CYP2C9 inhib: inhibitors of human CYP2C9; CYP2C9 Supersomes, luciferin-H conversion, luminescence; inhibition, % at 5 µM; AID 777; P11712; 96,000 compounds, 20% hits;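 active means blocking of liver enzyme CYP2C9 beyond about 50% at 5 µM, limit read from the data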
# CYP2C19 act: cytochrome P450 2C19 (human) activation | AID 1025 | recombinant CYP2C19, luciferin-H EGE luminescence; stronger effect = higher value; 0 = fully inhibited enzyme, 1 = untreated enzyme | 96,000 tested, under 10 active | P33261 | activation factor at 5 µM;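 active means activation factor of at least 2 at 5 µM in the primary screen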;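 further: 0 = wells with 2.5 mM tranylcypromine and 1 = vehicle-only wells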
# CYP2C9 act: activators of human CYP2C9 | activation factor at 5 µM | 96,000 compounds, 1.4% hits | recombinant CYP2C9, luciferin-H conversion, luminescence; stronger effect = higher value; factor 1 = untreated enzyme, 0 = blocked | AID 1024 | P11712;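 active means activation factor of 2 or more for CYP2C9 at a 5 µM dose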;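 further: 0 = sulfaphenazole-blocked wells and 1 = vehicle-only wells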
# Starred values were filed as active, the others as inactive; . = not tested or not shown. Unless noted, no stated cut-off is given here; in the data, active means inhibition above about 30%; inactive means the rest.
SMILES,PostGolgi yeast,PostGolgi ctrl,CYP2C19 inh,CYP2C9 inhib,CYP2C19 act,CYP2C9 act
C=CCn1c(NC(=O)c2ccc(Br)o2)c(S(=O)(=O)c2ccccc2)c2nc3ccccc3nc21,6.1,8.1,6.6,53.0*,0.9,0.5
c1ccc(C2NCCn3cccc32)cc1 (centres undefined),11.8,-0.5,-5.4,-4.0,1.1,1
CC1CCCC(C)N1C(=O)CSc1nnc(CSc2ncccn2)n1C (centres undefined),-2.8,-6.7,-0.3,-7.7,1,1.1
COc1ccccc1-c1nc(C#N)c(N2CCN(c3ccccc3)CC2)o1,3.5,26.3,80.5*,-0.4,0.2,1
CCOC(=O)C1CCCc2c1[nH]c1c(C(=O)O)cccc21 (centres undefined),23.5,-0.2,9.5,2.1,0.9,1
O=C(CSc1ccc(-c2ccccc2)nn1)N1CCOCC1,0.1,-7.5,22.8,-2.9,0.8,1
CN(C)S(=O)(=O)c1cccn1-c1ncc(C(F)(F)F)cc1Cl,-3.4,-0.9,38.6,44.6,0.6,0.6
Cn1c(=O)c2c(nc(Br)n2Cc2ccccc2Cl)n(C)c1=O,0.6,13.5,76.6*,44.4,0.2,0.6
COc1ccc(C(=O)N2c3ccccc3CC2C)cc1OC (centres undefined),14.1,-0.3,65.7*,28.4,0.3,0.7
CC(C(=O)NCc1ccccc1)N1C(=O)CN(C)C(=O)c2ccccc21 (centres undefined),-8.2,3.2,30.0,-2.9,0.7,1
O=C(c1cc2ccccc2c(=O)o1)N1CCc2ccccc2C1,-0.6,12.1,44.4,-150.2,0.6,2.5*
C=CCn1c(C(C)NC(=O)COC)nc2ccccc21 (centres undefined),-5.5,13.8,10.5,16.0,0.9,0.8
O=C(Cc1coc2ccc3ccccc3c12)N1CCc2ccccc21,-2.1,22.0,1.0,-56.9,1,1.6
CCOC(=O)N1CCC(NC(=O)CN(C)S(=O)(=O)c2cc3c(cc2Cl)NC(=O)CO3)CC1,-2.8,4.8,-3.9,56.4*,1,0.4
O=C(CSc1ncnc2c(-c3ccc(Cl)cc3)nsc12)c1ccccc1,-2.3,10.5,-0.3,8.8,1,0.9
CCCc1cc(C(=O)Nc2cccc(Cl)c2)no1,-7.0,3.7,66.1*,8.5,0.3,0.9
COc1ccc(NC(=O)N(CCN2CCCC2)Cc2cc3cc(OC)c(OC)cc3[nH]c2=O)cc1,12.8,0.8,2.4,75.0*,1,0.3
O=C(CN1CCCCC1)Nc1ccccc1NC(=O)CN1CCCCC1,1.8,4.0,-7.5,-9.0,1.1,1.1
CC(=O)Nc1ccccc1NC(=O)C(F)(F)F,8.2,2.9,8.3,-6.9,0.9,1.1
CCOc1ccc(OCC)c(NC(=O)C2CCCN(S(=O)(=O)c3c(C)n[nH]c3C)C2)c1 (centres undefined),1.8,3.2,45.4,63.5*,0.5,0.4
CC(C)OC(=O)CSc1nnc(-c2cnccn2)n1-c1ccc(Cl)cc1,3.6,2.7,37.1,35.5,0.6,0.6
CC1(C)N(O)CC(c2cccs2)=[N+]1[O-],1.8,11.8,-4.5,-6.7,1,1.1
Cc1nc2sc(C(c3cccs3)N3CCN(c4cccc(Cl)c4)CC3)c(O)n2n1 (centres undefined),-0.7,47.9*,.,.,.,.
COc1cc2c(cc1NC(=O)CN1CCN(S(=O)(=O)c3ccc(C)cc3)CC1)oc1ccccc12,16.9,12.5,0.3,46.7,1,0.5
COc1ccc(NC(=O)N2CCc3ccccc32)cc1,-12.3,-3.8,58.1*,22.2,0.4,0.8
SMILES,PostGolgi yeast,PostGolgi ctrl,CYP2C19 inh,CYP2C9 inhib,CYP2C19 act,CYP2C9 act
C/C(N)=C(/C#N)C(=O)CSc1nnc(Cc2ccccc2F)n1N,3.8,12.7,42.0,-2.4,0.6,1
COc1ccc(OC)c(C(c2nnnn2Cc2ccccc2)N2CCN(C)CC2)c1 (centres undefined),6.0,36.5*,11.7,3.7,0.9,1
c1ccc(-c2nnc(-c3ccco3)n2-c2ccccc2)cc1,6.1,23.2,.,.,.,.
N#Cc1ccc(Oc2ccc(/C=N/O)cn2)cc1,8.4,2.8,25.8,-10.9,0.7,1.1
Clc1cccc(-c2cc3nc4c(c(NCc5ccco5)n3n2)CCCC4)c1,-6.8,55.5*,14.0,41.1,0.9,0.6
C/C(=C(\C#N)C(=O)NC1CCCCC1)N(C)C,-4.3,0.0,21.8,0.0,0.8,1
Cn1c(C(=O)N2CCc3ccccc3C2)cc2oc3ccccc3c21,-1.8,56.1*,.,.,.,.
CCc1ccc(NC(=O)CCNS(=O)(=O)c2cccc3nsnc23)cc1,6.3,-5.1,51.4*,41.8,0.5,0.6
S=C(Nc1ccc2c(c1)OCO2)NC1CCN(Cc2ccccc2)CC1,-2.7,10.8,17.7,5.3,0.8,0.9
O=C(Cc1cn2ccsc2n1)Nc1nc2c(s1)CCCC2,6.8,11.1,47.3,52.1*,0.5,0.5
Cn1c(=O)c2c(nc(CN3CCN(Cc4ccccc4)CC3)n2Cc2cccc(Cl)c2)n(C)c1=O,.,.,45.8,26.8,0.5,0.7
Cc1ccc(OCc2nnc(NC(=O)c3ccco3)s2)c(C)c1,-4.6,-12.8,-10.9,20.3,1.1,0.8
CSc1ccc(Cl)c(C(=O)OCC(=O)NC2CC2)c1,2.1,16.6,22.9,-6.3,0.8,1.1
Cc1cc(NS(=O)(=O)c2ccccc2)n(-c2ccccc2)n1,-3.4,18.0,3.7,86.3*,1,0.1
COc1ccccc1OCc1nnc(SCC(=O)N2CCCCC2)n1-c1ccccc1,-4.8,-0.9,70.9*,6.8,0.3,0.9
CCN(CC)S(=O)(=O)c1cccc(C(=O)N[C@H](C(=O)NCc2ccc(Cl)cc2)C(C)C)c1,-4.1,10.4,28.6,97.2*,0.7,0
CCc1ccccc1NC(=O)CSC1=C(C#N)C(c2ccc3c(c2)OCO3)C2=C(CCCC2=O)N1 (centres undefined),3.2,12.3,51.4*,80.0*,0.5,0.2
O=C(c1ccc(COc2ccccc2Cl)o1)N1CCN(c2ccccc2)CC1,-12.2,46.2*,91.9*,96.7*,0.1,0
COC(=O)CSc1nc(-c2ccc(C)cc2)c2c(c1C#N)CCCC2,7.0,4.9,45.4,55.1*,0.5,0.4
Cc1cc(Br)ccc1OCC(=O)NNC(=O)c1ccc(NC(=O)C2CC2)cc1,-12.7,5.0,-2.5,0.2,1,1
Cc1cc(NC(=O)c2cn(C3CCCCC3)c(=O)c3c2c2ccccc2n3C)no1,-8.4,12.3,59.6*,84.4*,0.4,0.2
O=C1c2oc3ccc(F)cc3c(=O)c2C(c2ccccc2)N1CC1CCCO1 (centres undefined),0.7,3.2,18.7,62.5*,0.8,0.4
CN(C)S(=O)(=O)Nc1ccccc1C(N)=O,-5.1,11.7,-0.6,-52.0,1,1.5
O=C(CCCc1ccccc1)N1CCc2ccccc21,1.6,7.3,77.5*,59.1*,0.2,0.4
CCOC(=O)c1[nH]c2ccc(OC)cc2c1NC(=O)c1cccc(OC)c1,-0.8,21.4,52.3*,37.3,0.5,0.6
CCC(CC)C(=O)Nc1cccc(C(=O)c2ccccc2)c1,-1.3,14.2,69.5*,55.4*,0.3,0.4
COc1ccc(N(CC(=O)NCCSC(C)(C)C)S(C)(=O)=O)c(OC)c1,-4.4,4.4,4.0,-1.8,1,1
